From PubChem BioAssay (NCATS)
“And” between values parts separate entries of the source, which are not always exact repeats. Identical values can stand only once. Inconclusive results are not listed. The source made the active and inactive calls. Calls come from the whole dose curve.

Assay: qHTS Assay for Lipid Storage Modulators (AID 1519); for activity change, negative = inhibition: % is set by controls: 0 for no effect and ±100 for the full control effect
Conditions: Drosophila S3 cells, BODIPY lipid droplet/cell ratio, laser cytometry, cells loaded with oleic acid; for activity change, negative = inhibition: at 57.5 µM (top of the series)
Source text: NIH Molecular Libraries Probe Production Centers Network [MLPCN]
NIH Chemical Genomics Center [NCGC]
Assay Submitter (PI): Beller, Mathias; Max-Planck-Institut fur Biophysikalische Chemie
NCGC Assay Overview: Storing lipids as a reservoir for energy or the anabolism of elementary metabolites is a common feature of probably all cells and is conserved from bacteria to humans. The universal cellular lipid storage organelle is the so-called lipid storage droplet (LD). Although ubiquitous, LDs share a simple structure composed of a hydrophobic core that harbors the storage lipids, which is shielded by a droplet-specific phospholipid monolayer to which proteins are attached. The current model of LD biogenesis involves an incorporation of the lipid core into the membrane leaflets of the endoplasmic reticulum (ER) followed by a subsequent budding-like maturation of a LD, which ultimately pinches off. Once released, LD volume can increase by localized lipogenesis or fusion of existing droplets. Storage lipids are re-mobilized enzymatically by lipase activity. Lipase regulation in the adipocyte is heavily studied and involves multiple components including catecholamine signaling, the LD-associated proteins Perilipin and comparative gene identification-58 (CGI-58) and at least two lipases named hormone sensitive lipase (HSL) and adipocyte triglyceride lipase (ATGL). LD regulation outside of the adipocyte is poorly understood and only few components are known. However, there is an urgent need to learn more about ectopic fat depots as mislocalized storage of lipids, for example in the liver or muscle, is an eminent health problem associated with insulin resistance or the metabolic syndrome. We developed a laser-scanning cytometer assay to enable 1,536-well screening and combined the results of the small molecules screen with an RNAi database based on lipid storage.
NCGC Assay Protocol Summary:
We dispensed 4 uL of cells at 1.25 x 10^6 cells/mL into LoBase Aurora COC 1,536-well plates (black walled, clear bottom) with a bottle-valve solenoid-based dispenser (Aurora) to obtain 5,000 cells/well. Triacsin C (Sigma-Aldrich T-4540), an inhibitor of long-chain fatty acyl CoA synthetase that blocks synthesis of triglycerides, was used as a positive control for lipid under-storage. A total of 23 nL of compound solution of different concentrations were transferred to the assay plates using a Kalypsys pin tool equipped with a 1,536-pin array containing 10-nL slotted pins (FP1S10, 0.457-mm diameter, 50.8 mm long; V&P Scientific). One microliter of oleic acid (400 uM) was added, and the plate was lidded with stainless steel rubber gasket lined lids containing pinholes. […] Fluorescence was detected by excitation of the fluorophores with a 488-nm laser on an Acumen Explorer (TTP Lab Tech). The total intensity in channel 1 (500-530 nm) reflected lipid droplet accumulation. […] The ratio of the total intensity in PMT channel 1 over total intensity of channel 3 was also calculated. Percent activity was computed relative to an internal control (100% inhibited lipid droplet deposition due to the presence of 20 uM Triacsin C), which was added to 32 wells/plate.

[1] = measured here: cell count channel max response
[2] = measured here: lipid channel max response

Row | SMILES | activity change, negative = inhibition | max response [1] | max response [2]
1 | NC(=O)CNCCC(c1ccccc1)c1ccccc1 | 0.71% (inactive) | -14.5% | -14.2%
2 | C/C(=C\c1ccc(C(=O)O)cc1)c1ccc2c(c1)C(C)(C)CCC2(C)C | -4.87% (inactive) and -0.58% (inactive) | -0.191% and 31.2% | -3.14% and 29.9%
3 | CC#CCOC(=O)c1c(C)nc2sc3c(c2c1N)CCC(O)C3 (configuration not stated) | -1.83% (inactive) | 5.64% | 4.05%
4 | O=C(O)/C=C/c1ccc(O)c(O)c1 | 3.74% (inactive) and 0.322% (inactive) | 0.683% and 6.48% | 7.03% and 6.69%
5 | CSC(=N)N | -0.307% (inactive) | 53.5% | 52.9%
6 | NC1(C(=O)O)CCc2cc(C(=O)O)ccc21 (configuration not stated) | -2.76% (inactive) | -17.6% | -22%
7 | NCCC1CCCC(CCN)N1 (configuration not stated) | -3.87% (inactive) | -16% | -17.4%
8 | C[N+](C)(C)CC=O | -0.649% (inactive) | 50.2% | 40.1%
9 | N=S(=O)(O)Cc1noc2ccccc12 | -0.718% (inactive) | 21.5% | 20%
10 | Nc1ncnc2c1ncn2C1CCCO1 (configuration not stated) | -1.26% (inactive) | 24.9% | 22.8%
11 | CCCn1c(=O)c2[nH]c(C3CCCC3)nc2n(CCC)c1=O | 7.3% (inactive) | 9.56% | 17.6%
12 | Oc1cc2c(cc1O)C(c1ccccc1)CNCC2 (configuration not stated) | 4.39% (inactive) and 0.147% (inactive) | 1.14% and -18.7% | 16.2% and -20.2%
13 | CCC(=O)N1CCN(C(=O)c2ccccc2)CC1 | 0.685% (inactive) | -9.69% | -7.51%
14 | NC1(C(=O)O)CC1 | 3.79% (inactive) | 18.9% | 25.1%
